Compounds with a hit are over-represented: about 1.2% of the library has one in this group of screens.
BioA inh-1 – inhibitors of Mycobacterium tuberculosis BioA enzyme; purified M. tuberculosis BioA enzyme, plate reader; inhibition, % at 9.99 µM; 0.096% of 360,000 active; in the data active means inhibition above about 40%; inconclusive means no clear call, values can overlap the other calls
PrP UTR inh – suppresses PrP 5' UTR mRNA reporter expression. inhibition, % (no concentration beside the values). cell-based PrP 5' UTR mRNA reporter, plate reader. 0.35% of 340,000 active; in the data active means inhibition above about 52%; further: 0 = median of the neutral control wells
FadD28 binding – M. tuberculosis FadD28 bisubstrate binding inhibition; FadD28 bisubstrate probe binding, fluorescence polarization; inhibition, % at 12.5 µM; 0.22% of 360,000 active; AID 588549; in the data active means inhibition above about 8.5%, passing the limit was not always enough; inconclusive means no clear call, values can overlap the other calls
Yp Topo-I inh – inhibitors of Yersinia pestis topoisomerase I. 0.064% of 360,000 active. activity, % at 10 µM. Y. pestis Topo-I cleavage product accumulation, plate reader. AID 504884; in the data active means activity above about 50%, passing the limit was not always enough; inconclusive means no clear call, values can overlap the other calls
TcdB inh – blocks C. difficile toxin B glycohydrolase activity; inhibition, % at 9.99 µM; P18177; TcdB glycohydrolase enzymatic assay, plate reader; AID 652162; 0.24% of 350,000 active; in the data active means inhibition above about 10%
Target sequence (P18177 whole entry, looked up): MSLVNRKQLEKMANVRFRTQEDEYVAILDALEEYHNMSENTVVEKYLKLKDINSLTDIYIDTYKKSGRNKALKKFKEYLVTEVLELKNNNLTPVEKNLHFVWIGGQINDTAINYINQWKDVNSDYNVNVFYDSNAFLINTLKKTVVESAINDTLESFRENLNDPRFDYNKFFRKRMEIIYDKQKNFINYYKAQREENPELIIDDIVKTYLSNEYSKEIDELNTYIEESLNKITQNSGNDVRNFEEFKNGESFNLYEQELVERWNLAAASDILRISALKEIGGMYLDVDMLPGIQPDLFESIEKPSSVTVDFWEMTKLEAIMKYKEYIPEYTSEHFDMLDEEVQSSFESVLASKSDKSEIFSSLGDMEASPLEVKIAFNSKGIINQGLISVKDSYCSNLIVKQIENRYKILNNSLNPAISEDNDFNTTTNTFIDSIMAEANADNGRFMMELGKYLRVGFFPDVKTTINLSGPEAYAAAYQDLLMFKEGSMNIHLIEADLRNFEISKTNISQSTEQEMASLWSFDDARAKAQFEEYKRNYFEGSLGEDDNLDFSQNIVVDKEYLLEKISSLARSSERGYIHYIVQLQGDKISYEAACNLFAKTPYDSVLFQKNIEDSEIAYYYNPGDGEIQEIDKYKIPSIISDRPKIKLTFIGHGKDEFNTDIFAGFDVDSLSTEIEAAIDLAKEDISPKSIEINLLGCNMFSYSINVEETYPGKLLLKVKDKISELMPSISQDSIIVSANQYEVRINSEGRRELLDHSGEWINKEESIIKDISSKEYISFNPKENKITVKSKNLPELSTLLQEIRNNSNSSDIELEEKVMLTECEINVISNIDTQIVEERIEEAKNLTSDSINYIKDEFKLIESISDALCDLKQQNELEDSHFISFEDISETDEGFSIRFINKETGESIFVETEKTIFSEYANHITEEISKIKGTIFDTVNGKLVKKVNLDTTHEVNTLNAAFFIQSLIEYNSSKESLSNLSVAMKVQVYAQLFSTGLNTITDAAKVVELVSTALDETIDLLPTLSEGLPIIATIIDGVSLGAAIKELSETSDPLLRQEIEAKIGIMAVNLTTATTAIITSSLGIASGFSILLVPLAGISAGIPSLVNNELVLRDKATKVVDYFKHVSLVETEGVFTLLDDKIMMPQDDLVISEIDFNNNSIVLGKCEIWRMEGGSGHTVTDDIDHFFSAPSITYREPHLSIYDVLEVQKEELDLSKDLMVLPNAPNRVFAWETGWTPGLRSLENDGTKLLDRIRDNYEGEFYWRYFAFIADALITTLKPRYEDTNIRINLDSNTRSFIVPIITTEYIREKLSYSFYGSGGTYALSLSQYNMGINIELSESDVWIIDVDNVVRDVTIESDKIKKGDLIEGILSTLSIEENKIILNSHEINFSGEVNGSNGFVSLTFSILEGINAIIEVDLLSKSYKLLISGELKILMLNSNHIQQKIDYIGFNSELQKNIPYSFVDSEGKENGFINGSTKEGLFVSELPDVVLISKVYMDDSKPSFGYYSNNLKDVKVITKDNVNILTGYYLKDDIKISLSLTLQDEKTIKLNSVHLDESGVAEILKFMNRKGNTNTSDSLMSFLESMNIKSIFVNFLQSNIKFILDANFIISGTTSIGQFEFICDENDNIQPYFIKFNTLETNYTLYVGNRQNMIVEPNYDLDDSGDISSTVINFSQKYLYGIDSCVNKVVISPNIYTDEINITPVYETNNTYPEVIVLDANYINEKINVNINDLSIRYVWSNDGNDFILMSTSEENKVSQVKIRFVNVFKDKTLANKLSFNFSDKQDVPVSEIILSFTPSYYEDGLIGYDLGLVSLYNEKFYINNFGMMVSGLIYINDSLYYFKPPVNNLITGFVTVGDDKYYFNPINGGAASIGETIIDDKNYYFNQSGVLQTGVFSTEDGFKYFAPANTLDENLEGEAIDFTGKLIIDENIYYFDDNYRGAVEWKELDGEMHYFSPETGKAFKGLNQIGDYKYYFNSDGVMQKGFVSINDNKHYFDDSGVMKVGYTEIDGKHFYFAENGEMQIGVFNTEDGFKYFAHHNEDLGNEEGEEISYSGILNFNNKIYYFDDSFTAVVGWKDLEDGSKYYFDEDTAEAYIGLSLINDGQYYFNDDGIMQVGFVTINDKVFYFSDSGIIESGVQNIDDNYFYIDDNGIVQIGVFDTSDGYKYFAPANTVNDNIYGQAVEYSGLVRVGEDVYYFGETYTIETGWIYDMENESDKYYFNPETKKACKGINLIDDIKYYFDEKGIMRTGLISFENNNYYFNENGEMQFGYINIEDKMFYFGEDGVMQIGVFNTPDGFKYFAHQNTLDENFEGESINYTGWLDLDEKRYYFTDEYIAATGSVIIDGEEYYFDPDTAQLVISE
PfHsp40 rescue – compounds rescuing yeast from Plasmodium falciparum HSP40 toxicity; 0.68% of 340,000 active; AID 504582; growth rescue, % at 12.5 µM; S. cerevisiae expressing PfHsp40, growth rescue, ATP luminescence; in the data active means growth rescue above about 28%, passing the limit was not always enough; inconclusive means no clear call, values can overlap the other calls;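 further: yeast W303a lacking pdr1 and pdr3 grown in galactose medium; growth measured after three days at 30 °C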
PrP 5UTR single – prion 5' UTR mRNA inhibition, cherry-pick retest. inhibition, % at 2.5 µM. shares compounds with PrP UTR inh. cell-based prion protein 5' UTR reporter, plate reader. 48% of 1,100 active. AID 504592; in the data active means inhibition above about 54%; inconclusive means no clear call, values can overlap the other calls
BioA inh-2 – Mtb BioA enzyme inhibition | AID 651679 | 310 tested, under 10 active | max activity, % | purified BioA enzyme, plate reader, dose response | shares compounds with BioA inh-1;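 further: top concentration of the dilution series was 10 µM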
HepG2 cytotox – kills HepG2 cells | shares compounds with BioA inh-1 | HepG2 cytotoxicity, plate reader | max activity, % | 310 tested, under 10 active | AID 651898
NIH3T3 tox 5 – kills NIH3T3 cells. shares compounds with BioA inh-1. NIH3T3 cytotoxicity, plate reader. activity change, negative = cytotoxicity, % at 26 µM. 310 tested, under 10 active. AID 651900
* = called active by the depositor; i = inactive; ? = inconclusive; . = no result shown; [ ] = remark or other dose. Unless noted, how the calls were made is not given here.

SMILES | BioA inh-1 | PrP UTR inh | FadD28 binding | Yp Topo-I inh | TcdB inh | PfHsp40 rescue | BioA inh-2 | HepG2 cytotox | NIH3T3 tox 5 | others
COc1ccc(C(=O)/C(=C/O)N=Nc2ccc(F)cc2)cc1 | -2 | -25 | 0 | -5 | 0 | 0 | . | . | .
CCn1c(=N)n(CC(O)c2ccco2)c2ccccc21 (stereo not given) | -2 | -2 | -1 | 3 | . | 0 | . | . | .
O=C1CCCc2c1cc(C(=O)NCc1ccco1)c(=O)n2-c1ccc(Cl)cc1 | 50* | -31 | 2 | 4 | . | 0 | 3 | 21 | 2
CCC(=O)N1CC2(C1)CN(Cc1ccccc1Cl)[C@@H](CO)c1c2c2ccc(OC)cc2n1C | . | . | . | . | 0 | . | . | . | .
Nc1nc(-c2ccc(NC(=O)c3ccco3)cc2)cs1 | 0 | 67* | -4 | -3 | -4 | -1 | . | . | . | PrP 5UTR single=16
O=C(/C=C/c1ccccc1)Nc1cc(NC(=O)/C=C/c2ccccc2)cc(C(=O)O)c1 | 3 | -14 | -32 | -8 | 0 | 2 | . | . | .
c1cc2c(cc1C1=NNC(=NC3CC3)SC1)OCCO2 | . | 91* | -2 | 4 | 2 | -2 | . | . | . | PrP 5UTR single=91*
CN(C)CC(=O)Nc1ccc2c(c1)[C@H]1C[C@@H](CC(=O)N3CCCCC3)O[C@@H](CO)[C@H]1O2 | 0 | . | . | . | -1 | . | . | . | .
C[C@H](CO)N1C[C@H](C)[C@@H](CN(C)C(=O)Nc2ccccc2)OCCCC[C@H](C)Oc2ccc(NC(=O)Cc3ccccc3)cc2C1=O | -1 | . | . | . | 0 | . | . | . | .
Cc1ccc(NC2=CC(=O)C(=O)c3ccccc32)c(C)c1 | 5 | -10 | 0 | -12 | 1 | ? | . | . | .
Cc1nc(N)nc(N)c1-c1ccc(Cl)c(Cl)c1 | . | 58* | 0 | -2 | 0 | 1 | . | . | . | PrP 5UTR single=9
COc1ccc(F)cc1C(=O)C1CCCN(C(=O)c2ccc(C(C)=O)s2)C1 (stereo not given) | 71* | -10 | -2 | 11 | 0 | 2 | -8 | -16 | -3
O=C(CSc1nc2c(c(=O)n1-c1ccccc1)SCC2)N1CCOCC1 | 88* | 1 | -2 | -9 | 2 | 0 | 5 | 16 | 2
NC(=O)c1ccc(Oc2cccc3cccnc23)c([N+](=O)[O-])c1 | 42* | -8 | -3 | -9 | -1 | 2 | 25 | 20 | 7
O=C(C[C@@H]1C[C@@H]2c3cc(NC(=O)c4cccnc4)ccc3O[C@@H]2[C@@H](CO)O1)NCc1cccc(F)c1 | 51* | . | . | . | -1 | . | -8 | i | 1[23.5 µM]
NC(CSC(c1ccccc1)(c1ccccc1)c1ccccc1)C(=O)O (stereo not given) | . | -38 | -3 | 3 | -1 | 1 | . | . | .
CCOc1ccc(-n2c(SCC(N)=O)nc3c(c2=O)SCC3)cc1 | 41* | -7 | -2 | 2 | . | 2 | -7 | 9 | 7
CCCOC(=O)c1cccc(NC(=O)c2cccnc2)c1 | 43* | -7 | -2 | 0 | . | 1 | -8 | 7 | -3
O=C(Nc1cccnc1)c1ccc(Cl)c(Cl)c1 | 60* | -16 | 0 | -10 | 2 | 1 | -6 | 13 | 2
O=C1CN(C(=O)c2ccc(F)c(S(=O)(=O)N3CCOCC3)c2)c2ccccc2N1 | . | 59* | 0 | -1 | 0 | 1 | . | . | . | PrP 5UTR single=36
CCCCCCCCCCCCCC(=O)NO | . | -3 | -3 | -6 | 0 | 264* | . | . | .
O=C(C[C@@H]1C[C@H]2c3cc(NC(=O)C4CCOCC4)ccc3O[C@H]2[C@@H](CO)O1)NCc1ccccn1 | 0 | . | . | . | 0 | . | . | . | .
COC(=O)c1ccc(CCc2cc(O)ccc2O)cc1 | . | -33 | -3 | -8 | . | 2 | . | . | .
CC1(C(=O)NCc2ccc(F)c(F)c2)Cc2c(-c3cccc(C(N)=O)c3)ccnc2O1 (stereo not given) | 62* | . | -4 | 10 | 1 | . | 20 | 14 | -1
C[C@H](CO)N1C[C@H](C)[C@@H](CN(C)S(C)(=O)=O)Oc2ncc(C#CC3CCCCC3)cc2C1=O | 1 | . | . | . | 1 | . | . | . | .
SMILES | BioA inh-1 | PrP UTR inh | FadD28 binding | Yp Topo-I inh | TcdB inh | PfHsp40 rescue | BioA inh-2 | HepG2 cytotox | NIH3T3 tox 5 | others
CCCS(=O)(=O)c1c(S(=O)(=O)CCC)c2c(C)cccn2c1C(N)=O | -1 | -15 | 0 | 6 | . | -1 | . | . | .
O=C(O)c1ccccc1NS(=O)(=O)c1ccc(N/N=C/c2cccc(O)c2O)c([N+](=O)[O-])c1 | 1 | 3 | 2 | -22 | -2 | 1 | . | . | .
O=C(NCC1CC1)[C@H]1[C@H](CO)[C@H]2Cn3c(cccc3=O)[C@@H]1N2CCc1ccccc1 | -2 | . | . | . | 0 | . | . | . | .
COc1ccc(S(=O)(=O)NCc2cc(=O)n(C)c(=O)n2C)cc1F | -1 | -10 | -3 | 5 | 0 | -1 | . | . | .
COc1ccc(C(=O)Oc2cccc3cccnc23)cc1[N+](=O)[O-] | . | 0 | -2 | -5 | 1 | 1 | . | . | .
COc1cc(OC)c(C(=O)Nc2cccnc2)cc1OC | 85* | -21 | -1 | -4 | 2 | -1 | 4 | -7 | -3
Cc1sc(-n2c(C)cc(C=C3C(=O)NC(=O)NC3=O)c2C)c(C#N)c1C | . | . | . | . | 0 | . | . | . | .
CCOc1ccc(/C=C2/SC(=S)N(CCC(=O)Nc3ccc(C(=O)O)cc3)C2=O)cc1 | 1 | -23 | 1 | 13 | -1 | 0 | . | . | .
C[C@H]1CN([C@@H](C)CO)S(=O)(=O)c2ccc(C#CCN(C)C)cc2O[C@@H]1CN(C)Cc1ccccc1F | -1 | . | . | . | 0 | . | . | . | .
Cc1ccc(-c2noc(CCC(=O)Nc3ccc4c(c3)OCO4)n2)cc1 | 3 | 60* | -1 | -4 | . | -1 | . | . | . | PrP 5UTR single=-15
C[C@@H]1CCCCO[C@@H](CN(C)Cc2ccncc2)[C@@H](C)CN([C@H](C)CO)C(=O)c2cc(NS(=O)(=O)c3cn(C)cn3)ccc2O1 | 1 | . | . | . | 0 | . | . | . | .
Cc1ccc(-c2cc3c(N=O)c4ccccc4c-3n[nH]2)cc1 | . | 79* | -3 | -4 | 0 | -1 | . | . | . | PrP 5UTR single=81*
CN1c2ccc(-c3ccccc3)cc2[C@H]2[C@H](CCN2C(=O)c2ccccc2F)[C@H]1CO | 46* | . | . | . | 1 | . | -5 | i | -9[23.5 µM]
CNC(=O)C[C@H]1CC[C@H]2[C@H](COc3ccc(NC(=O)c4cccs4)cc3C(=O)N2C)O1 | 1 | . | . | . | . | . | . | . | .
